Assay [1] deals with Cell division control protein 42 homolog (Homo sapiens) (UniProt P60953). Description: activated mutant Cdc42 GTP-binding inhibitors, dose response, biochemical, multiplex bead flow cytometry, Bodipy-FL-GTP (AID 1333;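 active = fitted half-maximal concentration within the tested dose range, moderate curve steepness, a statistically real signal drop, and little compound fluorescence or tag-binding interference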).
For assay [2] the target is unchanged. Nature of the assay: wildtype Cdc42 GTP-binding inhibitors, dose response, biochemical, multiplex bead flow cytometry, Bodipy-FL-GTP (AID 1334). The note with it: bead-based flow cytometry, Bodipy-FL-GTP binding to GST-Cdc42; at 100 µM (top of the series) unless noted. (In general: In flow cytometry, cells or beads pass a laser one at a time.)
Assay [3] addresses GTPase HRas (Homo sapiens) (UniProt P01112). Description: inhibitors of GTP binding to wildtype Ras, dose response, biochemical, multiplex bead flow cytometry (AID 1335;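 active = fitted half-maximal concentration within 10 nM to 100 µM, steepness 0.5 to 2, significant signal drop, low assay interference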). The note with it: bead-based flow cytometry, Bodipy-GTP binding to GST-Ras; at 100 µM (top of the series) unless noted.
In assay [4] the test system is Ras-related protein Rab-7a (dog), GTP binding. Nature of the assay: Rab7 GTP binding inhibitors, potency, dose response, biochemical, wildtype, multiplex bead flow cytometry (AID 1336; call rule not given here).
Assay [5] addresses Ras-related C3 botulinum toxin substrate 1 (Homo sapiens) (UniProt P63000). Nature of the assay: wildtype Rac1 GTP binding inhibitors, dose response, biochemical, multiplex bead flow cytometry (AID 1340;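 active = dose curve with midpoint inside tested range, moderate steepness, plateau gap beyond fit error, low compound glow and bead-link interference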). Conditions: GST-Rac1 beads, Bodipy-FL-GTP binding; at 100 µM (top of the series) unless noted.
Assay [6] has as its target GTPase HRas (Homo sapiens) (UniProt P01112). Nature of the assay: activated Ras mutant GTP binding inhibitors, dose response, biochemical, multiplex bead flow cytometry (AID 1341;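 active = dose-response curve with midpoint inside the tested range, moderate steepness, significant amplitude and little compound fluorescence or bead-attachment interference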;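 note: GST-tagged constitutively activated Ras mutant immobilized on beads and multiplexed with other GTPases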).

Consider 15 compounds from PubChem BioAssay.

For part of these data: Measured potencies and affinities stand elsewhere. Activity calls are given as the source filed them.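 Rule for the calls, unless noted: active = fitted half-maximal concentration within the tested range, moderate curve steepness, significant signal drop, and little compound fluorescence or bead-linkage interference; inactive = the rest.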

Cell division control protein 42 homolog (Homo sapiens), sequence (P60953 whole entry, looked up): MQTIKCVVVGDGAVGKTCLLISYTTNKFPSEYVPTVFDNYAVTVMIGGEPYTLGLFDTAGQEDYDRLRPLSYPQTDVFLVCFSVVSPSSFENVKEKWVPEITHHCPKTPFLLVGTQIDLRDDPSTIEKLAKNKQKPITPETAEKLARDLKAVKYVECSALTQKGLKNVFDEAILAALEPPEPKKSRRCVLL
GTPase HRas (Homo sapiens), sequence (P01112 whole entry, looked up): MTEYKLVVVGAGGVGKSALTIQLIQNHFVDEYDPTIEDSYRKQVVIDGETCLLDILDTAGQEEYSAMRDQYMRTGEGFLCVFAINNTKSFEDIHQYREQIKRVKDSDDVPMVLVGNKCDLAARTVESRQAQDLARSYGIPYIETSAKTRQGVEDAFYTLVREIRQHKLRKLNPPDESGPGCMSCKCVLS

As to `O=C(Nc1cccc(Cl)c1)Nc1ccnc(-c2cccnc2)n1`, the result in assay [1], in assay [4] and in assay [6] was inactive. The fluorescence, percent of control (lower = inhibition) in assay [2] was found to be 33.8%. In assay [3], this compound gave a GTP binding, percent of control of 72.8%. The compound further had a GTP binding signal, raw median fluorescence (lower = inhibition) (MCF (arbitrary fluorescence units)) in assay [5] of 155.
Turning to `Cc1nn2c(N)csc2nc1=O`, the result in assay [1], in assay [4] and in assay [6] was inactive. Besides, in assay [2], the fluorescence, percent of control (lower = inhibition) was 56.9%. Besides, the GTP binding, percent of control in assay [3] was 67.8%. The GTP binding signal, raw median fluorescence (lower = inhibition) (MCF (arbitrary fluorescence units)) in assay [5] is 94.3.
`CCc1nnc(NC(=O)CSc2nnc(CNc3ccc(F)cc3)n2C2CCCCC2)s1`: the compound was classed as inactive in assay [1], in assay [4] and in assay [6]. The same compound had a fluorescence, percent of control (lower = inhibition) in assay [2] of 52%. In assay [3], this compound yielded a GTP binding, percent of control of 72.6%. Besides, the GTP binding signal, raw median fluorescence (lower = inhibition) (MCF (arbitrary fluorescence units)) in assay [5] was determined as 0.
With `Clc1ccc(Cn2ncc3c(N4CCOCC4)ncnc32)cc1`, the call in assay [1], in assay [4] and in assay [6] was inactive. Further, the fluorescence, percent of control (lower = inhibition) in assay [2] was 50.5%. The compound further showed a GTP binding, percent of control in assay [3] of 66.4%. The compound also yielded a GTP binding signal, raw median fluorescence (lower = inhibition) (MCF (arbitrary fluorescence units)) in assay [5] of 209.
In the case of `Nc1nn2c(-c3ccccc3)cc(=O)[nH]c2c1N=Nc1ccc(O)cc1`, the outcome in assay [1], in assay [4] and in assay [6] was inactive. The fluorescence, percent of control (lower = inhibition) in assay [2] is 33.3%. In assay [3], this compound came in with a GTP binding, percent of control of 75.4%. In addition, in assay [5], the GTP binding signal, raw median fluorescence (lower = inhibition) (MCF (arbitrary fluorescence units)) is 188.
As to `COc1ccc(O)c(CN2CCN(CCc3ccccc3)C(CCO)C2)c1` (stereo not given), the result in assay [1], in assay [4] and in assay [6] was inactive. For the same compound, the fluorescence, percent of control (lower = inhibition) in assay [2] came to 37.3%. Further, the GTP binding, percent of control in assay [3] is 84.3%. The same compound gave a GTP binding signal, raw median fluorescence (lower = inhibition) (MCF (arbitrary fluorescence units)) in assay [5] of 273.
As for `O=C(OC(C(=O)NCc1cccs1)c1ccccn1)c1cccs1` (stereo not given), the result in assay [1], in assay [4] and in assay [6] was inactive. Also, the fluorescence, percent of control (lower = inhibition) in assay [2] stood at 83.4%. Also, the GTP binding, percent of control in assay [3] worked out at 162%. In addition, the GTP binding signal, raw median fluorescence (lower = inhibition) (MCF (arbitrary fluorescence units)) in assay [5] worked out at 175.
Turning to `COc1cc(/C=N/NC(=O)CCN2CCN(c3ccccc3)CC2)cc(OC)c1OC`, the compound was classed as inactive in assay [1], in assay [4] and in assay [6]. For the same compound, the fluorescence, percent of control (lower = inhibition) in assay [2] came out at 34.6%. In assay [3], this compound registered a GTP binding, percent of control of 77.3%. In assay [5], this compound had a GTP binding signal, raw median fluorescence (lower = inhibition) (MCF (arbitrary fluorescence units)) of 236.
`COc1ccc(-c2csc(C3=C(O)CN(C(C)C)C3=N)n2)cc1OC`: the compound was classed as inactive in assay [1], in assay [4] and in assay [6]. Besides, the fluorescence, percent of control (lower = inhibition) in assay [2] was 31.9%. The same compound returned a GTP binding, percent of control in assay [3] of 73.2%. Moreover, the GTP binding signal, raw median fluorescence (lower = inhibition) (MCF (arbitrary fluorescence units)) in assay [5] stood at 181.
For the compound `Cc1cc(C)n2ncc(C(=O)O)c2n1`, the compound was classed as inactive in assay [1], in assay [4] and in assay [6]. The compound further gave a fluorescence, percent of control (lower = inhibition) in assay [2] of 35.6%. The compound also yielded a GTP binding, percent of control in assay [3] of 84%. The compound also had a GTP binding signal, raw median fluorescence (lower = inhibition) (MCF (arbitrary fluorescence units)) in assay [5] of 266.
`O=C(CSc1nnc2c(n1)[nH]c1ccccc12)Nc1ccc(S(=O)(=O)Nc2ncccn2)cc1`: the compound was classed as inactive in assay [1], in assay [4] and in assay [6]. For the same compound, the fluorescence, percent of control (lower = inhibition) in assay [2] stood at 33.3%. Moreover, the GTP binding, percent of control in assay [3] was found to be 72.8%. Also, the GTP binding signal, raw median fluorescence (lower = inhibition) (MCF (arbitrary fluorescence units)) in assay [5] came out at 148.
Take `COc1ccc2c3c(cccc13)C(=O)N(O)C2=O`: the compound was classed as inactive in assay [1], in assay [4] and in assay [6]. Further, in assay [2], the fluorescence, percent of control (lower = inhibition) amounted to 30.1%. The compound further registered a GTP binding, percent of control in assay [3] of 69.8%. Besides, in assay [5], the GTP binding signal, raw median fluorescence (lower = inhibition) (MCF (arbitrary fluorescence units)) came out at 145.
For `COc1ccc(C2=Nn3c(nnc3-c3ccco3)SC2)cc1OC`, the call in assay [1], in assay [4] and in assay [6] was inactive. The compound further showed a fluorescence, percent of control (lower = inhibition) in assay [2] of 69.9%. This compound also returned a GTP binding, percent of control in assay [3] of 137%. In assay [5], this compound displayed a GTP binding signal, raw median fluorescence (lower = inhibition) (MCF (arbitrary fluorescence units)) of 146.
For the compound `COC(=O)c1ccc(/C=N/Nc2nc(-c3ccc(Cl)cc3Cl)cs2)cc1`, the outcome in assay [1], in assay [4] and in assay [6] was inactive. Moreover, in assay [2], the fluorescence, percent of control (lower = inhibition) is 39.1%. Besides, the GTP binding, percent of control in assay [3] amounted to 81.6%. In assay [5], this compound returned a GTP binding signal, raw median fluorescence (lower = inhibition) (MCF (arbitrary fluorescence units)) of 242.
Take `CCC(C)(C)c1ccc(OCCCC[n+]2ccccc2)c(C(C)(C)CC)c1`: the compound was classed as inactive in assay [1], in assay [4] and in assay [6]. The same compound showed a fluorescence, percent of control (lower = inhibition) in assay [2] of 32.7%. Also, in assay [3], the GTP binding, percent of control turned out to be 78.7%. This compound yielded a GTP binding signal, raw median fluorescence (lower = inhibition) (MCF (arbitrary fluorescence units)) in assay [5] of 278.
